Screening data (PubChem)
Shown are actives, neighbours in structure and some others; about 11% of the full set was active somewhere.
AmpC inh detg = qHTS Inhibitors of AmpC Beta-Lactamase (assay with detergent); AmpC hydrolysis of nitrocefin, absorbance 480 nm, 0.01% Triton; Potency, µM (top dose mostly 114 µM), for inactives: top-dose activity change, negative = inhibition, actives largely listed as inhibitors; 0.041% of 370,000 active;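 note: 0% = no-compound wells and -100% = no-enzyme wells; nearly all actives have a fitted effect of over 25% in size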
Target sequence (P00811 whole entry, looked up): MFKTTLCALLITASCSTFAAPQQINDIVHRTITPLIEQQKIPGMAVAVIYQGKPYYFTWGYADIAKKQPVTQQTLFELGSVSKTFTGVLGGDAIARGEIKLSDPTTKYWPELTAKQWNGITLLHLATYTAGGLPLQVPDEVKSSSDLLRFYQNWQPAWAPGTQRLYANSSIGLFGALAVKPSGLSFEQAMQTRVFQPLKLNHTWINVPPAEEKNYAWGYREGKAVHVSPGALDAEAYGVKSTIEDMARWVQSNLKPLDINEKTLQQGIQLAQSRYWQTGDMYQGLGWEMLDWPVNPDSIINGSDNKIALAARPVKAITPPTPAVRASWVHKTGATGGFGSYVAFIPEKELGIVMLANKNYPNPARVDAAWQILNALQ
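20 mM phosphate pH 7.0 + 0.01% (detergent screen) or 0.0001% Triton X-100; 5.3 nM AmpC reagent; cpd preinc 15 min RT; nitrocefin (800 uM stock) to start; A480 q20 s × 4 min; Activity was normalised to no-enzyme and no-compound control wells.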
Pf growth 96h = Primary qHTS for delayed death inhibitors of the malarial parasite plastid, 96 hour incubation; Potency, µM (top dose mostly 28.7 µM), inactives show top-dose activity change, negative = inhibition, most hits filed as inhibitors; P. falciparum luciferase reporter growth, 96 h; 6.9% of 320,000 active
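Delayed-death screen, second-generation endpoint: infected erythrocytes, 2% hematocrit, 0.05% parasitemia final; 96 hours at 37 C, 5% CO2; luciferase detection reagent; luminescence decrease equals reduced growth.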
HCV inhibitor = qHTS Assay for Inhibitors of Hepatitis C Virus (HCV); Huh7.5.1 HCVcc-Cre infection, luciferase reporter, 44 h; Potency, µM (top dose mostly 41.8 µM), for the others: at the top dose activity change, negative = inhibition, most hits filed as inhibitors; 3.4% of 340,000 active
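HCVcc-Cre virus at an moi near 0.5 was added right after compound to cells cultured 4 h from seeding (1,000 cells/well). Luciferase activity was determined 44 h later, 15 min after substrate addition at RT.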
Pf growth 48h = Primary qHTS for delayed death inhibitors of the malarial parasite plastid, 48 hour incubation; Potency, µM (titrated, usually from 28.7 µM), inactives show at the highest dose activity change, negative = inhibition, usual class: inhibitors; P. falciparum luciferase growth in erythrocytes, 48 h; AID 504832, 2011; 5.9% of 310,000 active
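Erythrocytes infected with P. falciparum carrying an integrated firefly luciferase reporter (2% hematocrit, 0.1% parasitemia final) were exposed to compounds in RPMI 1640 with 0.5% Albumax at 37 C, 5% CO2. Growth inhibition was scored as reduced luminescence.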
AmpC no deterg = qHTS Inhibitors of AmpC Beta-Lactamase (assay without detergent); Potency, µM (series often up to 57.1 µM), for inactives: top-dose activity change, negative = inhibition, usual class: inhibitors; AmpC nitrocefin hydrolysis, absorbance 480 nm, 0.0001% Triton; 0.52% of 330,000 active;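 note: plate controls were no compound for no effect and no enzyme for full effect; nearly all actives have a fitted effect of over 20% in size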
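AmpC (5.3 nM in the dispensed reagent) in 20 mM phosphate pH 7.0 with 0.01% (detergent screen) or 0.0001% Triton X-100 was preincubated with compounds for 15 min at room temperature. Nitrocefin was then added from an 800 uM solution, and hydrolysis was followed at 480 nm.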
AMA1 RON2 block = qHTS for Inhibitors of AMA1-RON; Towards Development of Antimalarial Drug Lead: Primary Screen | 0.2% of 360,000 active | Plasmodium falciparum AMA1 (3D7) - RON2 peptide interaction | AID 720542, 2013 | Potency, µM (titrated, usually from 58.2 µM), without a hit: at the highest dose activity change, negative = inhibition, actives largely listed as inhibitors | AlphaScreen AMA1-biotinylated RON2 peptide binding;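 note: 0% = vehicle wells and -100% = peptide control; nearly all actives have a fitted effect of over 45% in size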
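AMA1 (3D7) with his tag at 25 nM final met compounds first, then biotinylated RON2 peptide at 25 nM; detection used donor plus acceptor beads, 10 µg/mL apiece, read by AlphaScreen after 30 min at room temperature.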
An asterisk follows results filed as active; ? = inconclusive; . = no result shown; [ ] = another dose, or the depositor's remark. Calls come from the whole dose curve; as a rule, active = well fitted curve in the direction sought with a large enough effect; inconclusive = small, poorly fitted or top-dose-only effect, or another doubt; inactive = no such curve, though single readings can be large; an effect the other way counts as inactive or inconclusive. Unless noted, % is set by controls: 0 for no effect and ±100 for the full control effect; potency is the fitted concentration of half-maximal effect.

SMILES	AmpC inh detg	Pf growth 96h	HCV inhibitor	Pf growth 48h	AmpC no deterg	AMA1 RON2 block
CC(=O)Nc1ccc(NC(=O)c2ccc(C3SCC(=O)N3CCc3ccccc3)cc2)cc1 (centres undefined)	-3%	12µM*	?	-19%	6%	17%
CN1CCc2c(c3ccccc3n2C)C1	3%	?	-16%	46%	-11%	-12%
CCCCNC(=O)/C(=C\c1ccc([N+](=O)[O-])o1)NC(=O)c1ccccc1	2%	-19%	?	?	12%	-6%
CCOC(=O)C1=C(N)n2c(s/c(=C/c3ccco3)c2=O)=C(C(=O)OC)C1c1ccco1 (centres undefined)	-11%	?	-29%	13µM*	-31%	-23%
N#Cc1c2c(c(NCc3ccco3)n3c1nc1ccccc13)CCC2	-12%	0.74µM*	-20%	1µM*	-11%	3%
O=C(NCc1cccs1)c1nc2c(nnn2Cc2ccccc2Cl)c(=O)[nH]1	3%	-27%	5µM*	4.1µM*	-7%	43%
COc1ccc(NC(=O)C2CCN(C(=O)[C@@H]3Cc4ccccc4CN3C(=O)OC(C)(C)C)CC2)cc1	-3%	?	8%	?	99%	-8%
Cc1ccc(N(C)S(=O)(=O)c2ccc3[nH]cc(C(=O)NCCCN4CCOCC4)c(=O)c3c2)cc1C	-1%	?	-24%	2.3µM*	173%	-3%
COc1ccc2[nH]c3c(NCCN(C(C)C)C(C)C)ncnc3c2c1	?	0.47µM*	?	2.6µM*	-3%	-6%
O=C(COc1ccc(Br)cc1CO)Nc1ccc(S(=O)(=O)N2CCCC2)cc1	-12%	?	?	9.3µM*	-6%	-10%
O=C(O)c1ccc(Cn2cnc3scc(-c4ccccc4)c3c2=O)cc1	?	34%	10%	1%	-16%	1%
Cc1c(NC(=O)NCCN2C(=O)C3C4C=CC(C4)C3C2=O)c(=O)n(-c2ccccc2)n1C (centres undefined)	?	15µM*	5%	.	-12%	0%
CC1(C)Cc2c(c(N3CCOCC3)nc3sc(C(=O)Nc4ccc(Cl)cc4)c(N)c23)CO1	18%	?	4%	?	-1%	-2%
CC1CCCN(S(=O)(=O)c2cc(C(=O)NCc3ccco3)ccc2Cl)C1 (centres undefined)	.	.	?	.	-29%	-4%
COC(=O)c1ccc(NC(=O)C2CCN(C(=O)Nc3ccccc3)CC2)cc1	5%	4.7µM*	?	?	-15%	-2%
O=c1c2c3c(sc2nc2n1CCC2)CCC3	?	0.33µM*	12%	20%	-9%	9%
COC(=O)c1ccc(COC(=O)CNS(=O)(=O)c2ccc(C)cc2)cc1	-5%	0%	5%	99%	-24%	4%
CCCCSCc1[nH]c(=O)[nH]c1C(=O)CCCCC(=O)OCC	4%	-23%	15%	-15%	8%	?
Cn1c(CC(=O)c2ccc(Br)cc2)[n+](C)c2ccccc21	?	0.74µM*	-6%	13µM*	-16%	0%
CC1=NN(c2ccccc2)C(=O)/C1=C/N(C)C	-1%	3%	12%	2%	-17%	3%
COCCNC(=O)C(=O)NCC(c1cccnc1)N1CCN(c2ccccc2OC)CC1 (centres undefined)	15%	.	.	.	.	.
COc1ccc(-c2nc3ccccc3c(=O)n2CCN2CCOCC2)cc1	-14%	?	6%	6%	-3%	-6%
O=C1NC(=S)S/C1=C1\Sc2ccccc2N1CCCS(=O)(=O)O	?	7.4µM*	22%	7%	-19%	6%
CCC(C)c1ccccc1N1CC(C(=O)NCCC2=CCCCC2)CC1=O (centres undefined)	0%	15µM*	-21%	?	195%	1%[11.6 µM]
CCOC(=O)C1CCCN(CCC(=O)Nc2ccc(OC)cc2OC)C1 (centres undefined)	7%	.	.	.	.	.
SMILES	AmpC inh detg	Pf growth 96h	HCV inhibitor	Pf growth 48h	AmpC no deterg	AMA1 RON2 block
CC(C)OC(=O)/C(=C\c1ccc2c(c1)c1ccccc1n2C)NC(=O)c1ccccc1	2%	23%	?	4.1µM*	-22%	9%
CN(C)CCn1nnnc1SCC1=C(C(=O)O)N2C(=O)[C@@H](NC(=O)Cc3csc(N)n3)[C@H]2SC1	?	13%	?	11%	-23%	28%
CCC(=O)Nc1nnc2n1CCS2	-7%	.	.	.	.	.
Cc1ccc(C)c(NC(=O)CSc2nc3ccc(N4C(=O)c5ccccc5C4=O)cc3s2)c1	-10%	4.1µM*	10%	41%	-50%	-13%
O=C(NCc1cccnc1)C1CCCN(S(=O)(=O)c2cccc3nsnc23)C1 (centres undefined)	?	10µM*	4%	-6%	-18%	-11%
CCOC(=O)NC(=O)CSc1nc(C)cc(C)c1C#N	-13%	9.3µM*	-1%	148%	-14%	16%
O=C1N=c2ccccc2=C1c1sc(NS(=O)(=O)Cc2ccccc2)nc1O	-12%	-16%	18%	9%	3.5µM*	-14%
Cc1ccccc1C(=O)c1cccn1CC(=O)NCCCN1CCCCC1	-10%	2%	24%	10%	4%	19%
Cc1ccccc1C(=O)c1cccn1CC(=O)NCCN1CCN(c2cccc(C)c2C)CC1	-1%	5.9µM*	11µM*	?	181%	?
COc1cc(OC)c(NC(=O)C2CCCN(c3ncnc4c3nc3n4CCCCC3)C2)cc1Cl (centres undefined)	-8%	.	.	.	.	.
Cc1c(Cc2ccccc2)c(=O)oc2c(C)c(OCC(=O)NCC3CCC(C(=O)O)CC3)ccc12 (centres undefined)	?	-24%	-18%	?	-29%	10%
COc1ccc2c(c1)O[C@@H](c1ccc3c(c1)OCO3)[C@H](OC(=O)Nc1cc(OC)c(OC)c(OC)c1)C2=O	-1%	?	-23%[8.37 µM]	13µM*	62%	.
COc1cccc(-c2c(-c3cc(OC)cc(OC)c3)n(C)c3ccc(-c4ccc5cc[nH]c5c4)cc23)c1	.	.	?	.	-43%	0%
Cn1c(SC2=CS(=O)(=O)c3ccccc32)nc2ccccc21	2%	5%[5.75 µM]	6.3µM*	5.2µM*	-15%	-5%
Cc1nnc(NC(=O)C(C)Sc2nnc(-c3ccco3)n2C)s1 (centres undefined)	-5%	-18%	2%	-12%	-8%	13%
C/C=C(\C)C(=O)NCCN1C2=NC[C@H](C(C)C)N2C[C@H]1Cc1ccc(O)cc1	-9%	3.3µM*	14%	5%	-11%	5%
Cc1ccc(C2CC(c3cccs3)=NN2C(=O)CSC2=NN3CCCC(=O)N=C3S2)cc1 (centres undefined)	?	1µM*	-1%	9.3µM*	90%	4%
